Mtb BioA inh: M. tuberculosis BioA enzyme inhibitors, primary screen, biochemical, plate reader, single point, HTS | AID 602481, 2012 | purified M. tuberculosis BioA enzyme | 360,000 tested, 0.096% active | inhibition, % at 9.99 µM | 7,8-diaminopelargonic acid synthase BioA (Mycobacterium tuberculosis); in the data active = inhibition above about 40%
PrP UTR inh: inhibition of PrP 5' UTR reporter expression; cell-based PrP 5' UTR mRNA reporter, plate reader; inhibition, % (concentration not given with the values); 340,000 tested, 0.35% active; AID 488862, 2010; in the data active = inhibition above about 52%
Y pestis TopoI: Yersinia pestis topoisomerase I inhibitors, primary screen, biochemical, cleavage product accumulation, plate reader, single point; DNA topoisomerase I (Yersinia pestis CO92); Y. pestis Topo-I cleavage product accumulation; activity, % at 10 µM; 360,000 tested, 0.064% active; AID 504884, 2011; in the data active = activity above about 50%, passing the limit was not always enough
TcdB inh: TcdB glycohydrolase inhibitors, primary screen, biochemical, single point, plate reader; TcdB glycohydrolase enzymatic assay; inhibition, % at 9.99 µM; 350,000 tested, 0.24% active; in the data active = inhibition above about 10%
PrP UTR cherry: prion 5' UTR mRNA inhibition, cherry-pick retest | cell-based prion protein 5' UTR reporter, plate reader | shares compounds with PrP UTR inh | AID 504592, 2011 | 1,100 tested, 48% active | inhibition, % at 2.5 µM; in the data active = inhibition above about 54%
Large screens that a line does not name were inactive (follow-up assays come after a bar, where shown). In the library only some 0.57% were active in any assay of this set; here they are far more common.

O=c1[nH]cnc2c1ncn2[C@@H]1O[C@H](CO)[C@@H](O)[C@H]1O	PrP UTR inh 79.3 | PrP UTR cherry inactive
CCN(CC)C(=O)C1CCCN(c2ccc([N+](=O)[O-])cc2[N+](=O)[O-])C1 (stereo unspecified)	PrP UTR inh 70.4 (no result: Mtb BioA inh) | PrP UTR cherry inactive
CC1=C([N+](=O)[O-])C(c2cccc(Br)c2)C2=C(N1)c1ccccc1C2=O (stereo unspecified)	PrP UTR inh 54.1 (no result: TcdB inh) | PrP UTR cherry 71.1
Cc1ccc(NC(=O)/C=C/c2ccco2)nc1	PrP UTR inh 69.5 (no result: Mtb BioA inh) | PrP UTR cherry 83.9
Cc1cc(/C=N/Nc2ncnc(N)c2[N+](=O)[O-])c(C)n1-c1ccccc1	PrP UTR inh 77.4 | PrP UTR cherry 78.2
O=C(O)c1cc(S(=O)(=O)N2CCOCC2)c(Sc2ccccn2)cc1Sc1ccccn1	PrP UTR inh 68.8 (no result: Mtb BioA inh, TcdB inh) | PrP UTR cherry inactive
CCCN(C)C[C@@H]1OCCCC[C@@H](C)Oc2ccc(NS(=O)(=O)c3ccccc3)cc2C(=O)N([C@H](C)CO)C[C@@H]1C	none (no result: PrP UTR inh, Y pestis TopoI)
Cc1c(C(=O)OCC(C)C)[nH]c2c1C(=O)CC(c1ccco1)C2 (stereo unspecified)	PrP UTR inh 70.4 | PrP UTR cherry 85.5
Nc1ncnc2c(C3OC(CO)C(O)C3O)c[nH]c12 (stereo unspecified)	PrP UTR inh 95.1 (no result: Mtb BioA inh) | PrP UTR cherry 97.3
OCC1OC(n2ccc3c(NO)ncnc32)C(O)C1O (stereo unspecified)	PrP UTR inh 88.9 (no result: Mtb BioA inh) | PrP UTR cherry 84.7
COc1ccc(CN(C)C[C@@H]2OCCCC[C@H](C)Oc3ccc(NS(=O)(=O)c4cn(C)cn4)cc3C(=O)N([C@H](C)CO)C[C@H]2C)cc1	none (no result: PrP UTR inh, Y pestis TopoI)
COC(=O)c1ccc(Cn2cc(/C=C\[N+](=O)[O-])c3ccccc32)o1	PrP UTR inh 52.2 | PrP UTR cherry inactive
O=C(CN1CCOCC1)N1CCCCN2[C@H](C1)[C@H](c1ccc(C#Cc3ccccc3F)cc1)[C@@H]2CO	none (no result: PrP UTR inh, Y pestis TopoI)
O=C(Cc1ccc(Cl)cc1)NCCCn1ccnc1	none (no result: TcdB inh)
N#Cc1cn(C2OC(CO)C(O)C2O)c2ncnc(N)c12 (stereo unspecified)	PrP UTR inh 57.8 (no result: Mtb BioA inh) | PrP UTR cherry 75.0
CNC(=O)C1=C[C@@H](c2ccc(OC)cc2)C[C@@H](OCCCCO)O1	none (no result: PrP UTR inh, Y pestis TopoI)
Cc1cc(C(=O)CN2C(=O)c3ccccc3S2(=O)=O)c(C)n1CC1CCCO1 (stereo unspecified)	PrP UTR inh 87.7 (no result: TcdB inh) | PrP UTR cherry 86.2
Cc1cc(/C=C2\SC(=S)N(C)C2=O)c(C)n1-c1ccc(O)cc1	PrP UTR inh 76.1 (no result: Mtb BioA inh) | PrP UTR cherry 77.3
CC1CC(C)(O)CC(C(O)CC2CC(=O)NC(=O)C2)C1=O (stereo unspecified)	PrP UTR inh 63.9 (no result: Mtb BioA inh) | PrP UTR cherry 61.4
C/C=C/COC(=O)c1[nH]c2c(c1C)C(=O)CC(c1ccco1)C2 (stereo unspecified)	PrP UTR inh 62.0 | PrP UTR cherry 85.2
Cn1cnc(CCNC(=O)C[C@@H]2CC[C@@H]3[C@H](COC[C@H](O)CN3C(=O)C3CC3)O2)c1	none (no result: PrP UTR inh, Y pestis TopoI)
C[C@@H]1CN([C@@H](C)CO)C(=O)c2cc(NC(=O)CCCCCC(=O)Nc3ccccc3N)ccc2O[C@@H]1CN(C)C(=O)Nc1ccc(F)cc1	none (no result: Mtb BioA inh, PrP UTR inh, Y pestis TopoI)
CN(C)c1ncnc2c1ccn2C1OC(CO)C(O)C1O (stereo unspecified)	none
Cc1c(C(=O)OC2CCCC2)[nH]c2c1C(=O)CC(c1ccco1)C2 (stereo unspecified)	PrP UTR inh 60.9 | PrP UTR cherry 73.0
COc1cc(SC)ccc1C(=O)Nc1ncc(C)s1	PrP UTR inh 74.1 (no result: Mtb BioA inh) | PrP UTR cherry 69.2
NC(=O)c1c(Br)n(C2OC(CO)C(O)C2O)c2ncnc(N)c12 (stereo unspecified)	none (no result: Mtb BioA inh)
COc1ccc(N2CC(C(=O)Nc3cccc(S(=O)(=O)N4CCCC4)c3)CC2=O)c(OC)c1 (stereo unspecified)	none
COC(=O)C[C@H]1CC[C@H]2[C@@H](COc3ccc(NS(=O)(=O)c4ccc(F)cc4)cc3C(=O)N2C)O1	none (no result: Mtb BioA inh, PrP UTR inh, Y pestis TopoI)
COC(=O)c1ccc([C@@H]2C=C(C(=O)N3CCN(Cc4ccc5c(c4)OCO5)CC3)O[C@H](OCc3ccc(CO)cc3)C2)cc1	none (no result: PrP UTR inh, Y pestis TopoI)
CC(=O)Nc1ccc(NC(=O)c2ccc3c(c2)CCN3S(C)(=O)=O)cc1	none
CC(C)NC(=O)Nc1ccc2c(c1)CC(=O)N([C@H](C)CO)C[C@@H](C)[C@H](CN(C)C)O2	none (no result: PrP UTR inh, Y pestis TopoI)
COc1ccc(NC(=O)N(C)C[C@H]2Oc3cc(C#CCC(C)C)ccc3S(=O)(=O)N([C@@H](C)CO)C[C@H]2C)cc1	none (no result: PrP UTR inh, Y pestis TopoI)
CC(=O)c1ccc(NC(=O)Cc2ccsc2)cc1	none
O=C(C[C@H]1C=C[C@@H](NC(=O)CN2CCOCC2)[C@@H](CO)O1)NC1CCCCC1	none (no result: PrP UTR inh, Y pestis TopoI)
CN1C(=O)c2cc(NC(=O)c3cccc(F)c3)ccc2OC[C@H]2O[C@H](CC(=O)NCC3CCCCC3)CC[C@H]21	none (no result: PrP UTR inh, Y pestis TopoI)
Nn1c(SCCOc2ccc(Cl)cc2)nnc1-c1cccnc1	none (no result: Mtb BioA inh, TcdB inh)
COc1cc(SC)ccc1C(=O)Nc1ccc(Br)cn1	PrP UTR inh 68.2 | PrP UTR cherry 67.0
CSc1ccc(CN(C)C(C)C(=O)Nc2ccc(F)c(F)c2F)cc1 (stereo unspecified)	PrP UTR inh 53.2 (no result: Mtb BioA inh) | PrP UTR cherry inactive
COc1ccc(C(=O)Oc2cccc3cccnc23)cc1[N+](=O)[O-]	none (no result: Mtb BioA inh)
Cc1cc(C(=O)COC(=O)CC2Sc3ccccc3NC2=O)c(C)n1-c1cccc(C(F)(F)F)c1 (stereo unspecified)	none
COc1ccc2c3c([nH]c2c1)[C@H](CO)N(C(=O)c1ccccn1)CC31CN(C(=O)C2CC2)C1	none (no result: Mtb BioA inh, PrP UTR inh, Y pestis TopoI)
O=C(COc1cccc(C(F)(F)F)c1)NNC(=O)c1ccc(=O)[nH]c1	PrP UTR inh 65.5 | PrP UTR cherry inactive
COc1ccc(OC)c(N)c1	none (no result: TcdB inh)
CNCC(=O)O	PrP UTR inh 92.5 | PrP UTR cherry inactive
CO[C@H]1CN(C)C(=O)c2cc(NC(=O)CC(F)(F)F)ccc2OC[C@H](C)N(C(=O)C2CCCCC2)C[C@@H]1C	none (no result: Mtb BioA inh, PrP UTR inh, Y pestis TopoI)
Cc1ccc(S(=O)(=O)N(C)c2c(C)ccc(S(=O)(=O)NC(C)(C)C)c2C)cc1	PrP UTR inh 82.0 (no result: Mtb BioA inh) | PrP UTR cherry inactive
CN(C)CC(=O)N1[C@H](CO)[C@@H](c2ccccc2)C12CN(C(=O)c1ccccc1)C2	none (no result: Mtb BioA inh, PrP UTR inh, Y pestis TopoI)
Cc1ccc(-c2cc(C(=O)N/N=C/c3c(C)nn(-c4ccccc4)c3C)[nH]n2)cc1	PrP UTR inh 70.2 (no result: TcdB inh) | PrP UTR cherry 88.4
NC(=O)c1cn(C2OC(CO)C(O)C2O)c2ncnc(N)c12 (stereo unspecified)	PrP UTR inh 88.4 | PrP UTR cherry 96.6
O=C(O)c1cc(-c2ccccc2Cl)n(-c2ccc(F)cc2)n1	none
COC(=O)c1cc(NC(=O)c2nccnc2C(=O)O)cc(C(=O)OC)c1	PrP UTR inh 60.4 | PrP UTR cherry inactive
